7 substances from ChEMBL document CHEMBL1201862, “PubChem BioAssay data set” (2004) can be followed below.

The campaign covered roughly 51,000 sequences. About 3,800 (7.5%) were called active. No stated cut-off is given here; in the data, active = GI50 up to about 1.1 µM and inactive = higher. The entries come from a sample that favours actives as a whole. Results with a measured potency or affinity are listed apart.

This assay has as its system A498.
Broadly, the GI50 is the concentration at which growth is held to half of that of the control. The substance “[Bis(aminomethyl)dimethylsilane]tetrachloroplatinum(IV), CHEMBL2146190” registered a GI50 of 15.5 µM.

On to “mu-(1,7-nanodiamine-N,N')bis-(cis-aminedichloroplatimum (II)), CHEMBL2146215”, for which the GI50 is 66.5 µM.

As for “[Bis(aminomethyl)pentamethylenesilane]dichloropaltinum(II), CHEMBL2146202”, halving of growth (GI50) required 0.279 µM.

Turning to “[Bis(aminomethyl)pentamethylenesilane]tetrachloropaltinum(IV), CHEMBL2146204”, the GI50 was determined as 0.132 µM.

With “[Bis(aminomethyl)tetramethylenesilane]dichloropaltinum(II), CHEMBL2146205”, growth was halved (GI50) at 32.8 µM.

“[Bis(aminomethyl)tetramethylenesilane]tetrachloropaltinum(IV), CHEMBL2146189” displayed a GI50 of 1.64 µM.

CISPLATIN, CHEMBL11359: the GI50 was found to be 8.24 µM.
